Assay results taken from ChEMBL document CHEMBL3433997, “St. Jude Leishmania screening dataset” (2016).

Columns and labels:
Assay type in all cases: functional
[1] = target: Solute carrier family 2, facilitated glucose transporter member 1 (Homo sapiens) (UniProt P11166); assay: ST_JUDE_LEISH: Cytotoxicity at 2uM final concentration against transgenic Leishmania Mexicana promastigotes LmGLUT1 that are glucose transport deficient and complemented with the human glucose transporter GLUT1. Activity is measured by DNA content using SYBR green in vitro
Solute carrier family 2, facilitated glucose transporter member 1 (Homo sapiens), sequence (P11166 whole entry): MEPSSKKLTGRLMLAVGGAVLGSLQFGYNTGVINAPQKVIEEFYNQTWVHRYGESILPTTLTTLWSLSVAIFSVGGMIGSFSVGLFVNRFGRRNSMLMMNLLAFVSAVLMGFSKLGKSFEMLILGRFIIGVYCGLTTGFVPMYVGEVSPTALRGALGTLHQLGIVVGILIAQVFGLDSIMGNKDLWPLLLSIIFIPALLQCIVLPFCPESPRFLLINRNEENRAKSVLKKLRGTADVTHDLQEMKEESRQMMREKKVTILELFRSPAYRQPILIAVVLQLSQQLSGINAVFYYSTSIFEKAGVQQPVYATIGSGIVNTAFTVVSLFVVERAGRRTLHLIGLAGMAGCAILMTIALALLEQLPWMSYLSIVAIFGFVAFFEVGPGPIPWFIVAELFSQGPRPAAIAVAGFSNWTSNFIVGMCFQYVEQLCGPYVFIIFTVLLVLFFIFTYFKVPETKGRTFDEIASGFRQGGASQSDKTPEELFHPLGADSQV

[2] = target: Hexose transporter 1 (Plasmodium falciparum) (UniProt O97467); assay: ST_JUDE_LEISH: Cytotoxicity at 2uM final concentration against transgenic Leishmania Mexicana promastigotes LmPfHT that are glucose transport deficient and complemented with the Plasmodium falciparum hexose transporter. Activity is measured by DNA content using SYBR green in vitro
[3] = target: Glucose transporter (Leishmania mexicana) (UniProt O61059); assay: ST_JUDE_LEISH: Cytotoxicity at 2uM final concentration against transgenic Leishmania Mexicana promastigotes LmGT2 that are glucose transport deficient and complemented with the L. Mexicana glucose transporter 2. Activity is measured by DNA content using SYBR green in vitro

Compound | inhibition [1] | inhibition [2] | inhibition [3]
O=c1cc(NCCC(CNCCc2ccccc2)NCc2cc(Br)cc(Br)c2)[nH]c2ccccc12 (stereo unspecified) | -5.14% | -3.71% | 2.71%
COc1ccc2nccc([C@@H](O)CN3CCC(NCc4cc5ccc(Cl)cc5[nH]4)CC3)c2c1 | 9.64% | 12.1% | 4.6%
Cc1cc(Cl)ccc1NC(=O)NCCCCCN1CCC(c2c[nH]c3ccccc23)CC1 | 11.4% | 14.9% | 10.4%
CC1CN(Cc2cccc(-c3ccc(-c4nc5cc(F)ccc5[nH]4)cc3)c2)CC(C)O1 (stereo unspecified) | 3.14% | 1.73% | 2.23%
COc1ccc(NC(=O)NC2CCN(c3ccnc4ccccc34)C2)cc1 (stereo unspecified) | 0.52% | 0.7% | 2.29%
COc1ccc2cc(C(=O)Nc3ccc4c(c3)CCN(C3CCC3)CC4)ccc2c1 | -2.16% | 2% | 3.8%
Cc1ccc2c(Cl)c(C(=O)N3CC(C)OC(C)C3)sc2c1 (stereo unspecified) | 0.22% | 1.09% | 3.43%
Cn1cccc1C(=O)C(=O)Nc1ccc(-c2ccc(-c3nc4cc(F)ccc4[nH]3)cc2)cc1 | 8.15% | -0.07% | -0.45%
O=C(Cn1c(SCc2cccc(F)c2F)cc(=O)c2ccccc21)N(CCCn1ccnc1)Cc1ccc(-c2ccc(C(F)(F)F)cc2)cc1 | 3.11% | 1.44% | 2.6%
COc1ccc(Cl)cc1S(=O)(=O)Nc1cccc(CCN2CCC(N3CCCCC3)CC2)c1 | 2.48% | 4.55% | 0.15%
COc1ccc(C2CC(c3cccs3)=NN2C(=O)COc2cccc(C(C)=O)c2)cc1OC (stereo unspecified) | 0.04% | -0.46% | -2.22%
CN(C)CCNCc1ncsc1-c1ccc2c(Nc3ccc(F)cc3Cl)ccnc2c1 | 3.88% | 4.3% | 4.59%
